Data as given in PubChem BioAssay (NCI).
Compounds without any hit were thinned out: in the full panel of roughly 83,000, 20% have a hit.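 Single-dose data. Exposure time 48 hours. Values below 10 considered active.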 Active and inactive are the calls of the source.

Each compound was assayed on HL-60(TB) leukemia (assay: NCI-60 one-dose screen, 48 h (100 = growth as untreated, 0 = no growth, -100 = all killed)). Details: 10 µM unless noted.
In the case of `Nn1c(SCC(=O)Nc2ccc(Cl)cc2)nnc1-c1cc(F)c(Cl)cc1Cl`, the growth was 84.5% (inactive). With `COc1cc(Cl)cc(-c2nn(C(=O)NS(=O)(=O)c3ccccc3)cc2-c2ccncc2)c1` the growth was 94.3% (inactive). `Nc1ncnc2c1ncn2C1OC(COP(=O)(O)O)C(O)C1O` (stereo not given) was tested, and the growth was 102% (inactive). With `C=C(C)[C@@H]1CC[C@]2(C=O)CC[C@]3(C)[C@H](CC[C@@H]4[C@@]5(C)C/C(=C/c6cccnc6)C(=O)C(C)(C)[C@@H]5CC[C@]43C)[C@@H]12` the growth was 25.9% (inactive). For `O=C(CCCCC(=O)Oc1c(Cl)cc(Cl)cc1[N+](=O)[O-])Oc1c(Cl)cc(Cl)cc1[N+](=O)[O-]`, the growth was 81.9% (inactive). With `O=C(N=Nc1c(O)[nH]c2ccccc12)Nc1ccccc1Cl` the growth was 78.3% (inactive). In the case of `Nc1ncnc2[nH]c(=O)[nH]c12`, the growth was 140% (inactive). With `COc1ccc(C2=Nn3c(nnc3-c3ccc(Cl)cc3N)SC2)cc1` the growth was 100% (inactive). In the case of `COc1cc(C(=O)c2cnc(-c3ccc4cc[nH]c4c3)[nH]2)cc(OC)c1OC`, the growth was -1.01% (active). `Cc1cc(Nc2nc(SCc3ccc(C(=O)Nc4ccc(F)cc4N)cc3)nn3cccc23)n[nH]1` was tested, and the growth was -26.4% (active). With `CN(C)c1ccc(-c2ccc(-c3ccc(C(=N)N)c(F)c3)s2)cc1` the growth was -46.1% (active). `CC(=O)Nc1cccc(C2=CC(c3ccc(C)cc3)n3ncnc3N2)c1` (stereo not given) was tested, and the growth was 89.9% (inactive). `C=C(C)[C@@H]1CC[C@]2(C(=O)N3CCOCC3)CC[C@]3(C)[C@H](CC[C@@H]4[C@@]5(C)C/C(=C/c6ccncc6)C(=O)C(C)(C)[C@@H]5CC[C@]43C)[C@@H]12` was tested, and the growth was 26.2% (inactive). With `CC1(C)CC[C@]23CC[C@]4(C)[C@H](CC[C@@H]5[C@@]6(C)CCNCC(C)(C)[C@@H]6CC[C@]54C)[C@H]2[C@H]1OC3` the growth was 23.6% (inactive). In the case of `CC(C)NS(=O)(=O)c1cccc(-c2ccc3c(=O)n(CCCN)c4c(c3c2)C(=O)c2ccccc2-4)c1`, the growth was 125% (inactive). `COc1ccc(-c2cc(C(=O)N3N=C(c4ccc(N)cc4)CC3c3ccc(Cl)cc3)c3cc(OC)ccc3n2)cc1` (stereo not given) was tested, and the growth was 4.62% (active). `Nc1nc2ccccc2c2c(=O)c3ccc(Cl)cc3sc12` was tested, and the growth was 92.1% (inactive). `COc1ccc2c(c1)nc(N)c1c3cc(OC)c(OC)cc3cn21` was tested, and the growth was 23.1% (inactive). In the case of `COc1cc(Nc2ncccc2/C=C/C(=O)c2cc(OC)c(OC)c(OC)c2)cc(OC)c1OC`, the growth was 73.1% (inactive). With `O=C1C=CC(=O)N1c1ccc(O)cc1` the growth was 112% (inactive). In the case of `O=Cc1c(OCc2cnnn2CC(=O)Nc2ccc(Br)cc2)ccc2ccccc12`, the growth was 105% (inactive). In the case of `COc1cc2c3c(n(CCCCNCCCn4c5c(c6cc(OC)c(OC)cc6c4=O)C(=O)c4cc6c(cc4-5)OCO6)c(=O)c2cc1OC)-c1cc2c(cc1C3=O)OCO2`, the growth was 93.7% (inactive). For `COc1ccc(C2CC(c3cc(OC)c(OC)c(OC)c3)=NN2c2ccc(S(N)(=O)=O)cc2)cc1` (stereo not given), the growth was 2.23% (active). With `Cn1c(-c2ccccc2)cc(=O)n1-c1ccccc1` the growth was 109% (inactive). For `CN(C)c1ccc(/C=N/Nc2nnc3n2N=C(c2ccc(Cl)cc2)CS3)cc1`, the growth was 91.4% (inactive). `Cc1nc2ccccc2c(/C=C/c2ccc(C(F)(F)F)cc2)c1C(=O)/C=C/c1ccccc1` was tested, and the growth was -19% (active). For `CCCCCc1c(C)[nH]c(/C=C2\N=C(c3ccc[nH]3)C=C2Oc2ccc(Cl)cc2)c1C`, the growth was -40.3% [100 µM] (active). For `O=C(CCCCCCCCC(=O)N/N=C\c1cc(Cl)ccc1O)N/N=C\c1cc(Cl)ccc1O`, the growth was 9.81% (active). With `O=c1oc2ccc(I)cc2c(=O)n1-c1ccc(F)cc1F` the growth was -4.05% (active). `CCOC(=O)C1=C(C)NC(=O)NC1c1cccs1` (stereo not given) was tested, and the growth was 60.5% (inactive). In the case of `CCC(=O)c1cc([N+](=O)[O-])c(Br)s1`, the growth was 34% (inactive). In the case of `Cc1ccc2c(c1)C(=O)/C(=C/c1ncc([N+](=O)[O-])n1C)O2`, the growth was -13% (active). `CCOC(=S)Sc1ccc([N+](=O)[O-])cc1[N+](=O)[O-]` was tested, and the growth was -25.6% (active). For `CCCCCCCCCCCCC1CCC/C=C\CCC(=O)O1` (stereo not given), the growth was 88.6% (inactive). `O=S(=O)(/N=C1C=C/C(=N\S(=O)(=O)c2ccccc2)c2ccccc2\1)c1ccccc1` was tested, and the growth was 100% (inactive). For `O=C(Nc1nc(-c2ccc(Cl)cc2)cs1)c1cc(-c2ccc(Br)cc2)nc2ccc(Cl)cc12`, the growth was -24.7% (active). `CCn1cc(C2=C(c3cn(C)c4ncccc34)C(=O)NC2=O)c2cccnc21` was tested, and the growth was 89.8% (inactive). For `Cc1cc(C)c2c(c1)N1OC(C2)C[C@H]1/C=C/c1ccccc1` (stereo not given in full), the growth was 82.2% (inactive). `COc1cc(/C=C/C(=O)c2ccc(Nc3nc(Nc4ccc(F)cc4)nc(Nc4ccc(Cl)cc4)n3)cc2)cc(OC)c1OC` was tested, and the growth was -32.1% (active). In the case of `Cc1oc2ccc(O)c(CN3CCCCCC3)c2c1C(=O)Nc1ccc(C(F)(F)F)cc1`, the growth was 83% (inactive).
